# Assay outcomes deposited in PubChem BioAssay by several laboratories.
# M1 agonist: M1 muscarinic receptor agonists, primary screen, CHO-M1 cells, Fluo-4 calcium, agonist mode | Fluo-4 calcium fluorescence; hits give high values | Muscarinic acetylcholine receptor M1 | B-score at 10 µM | hit rate 3% among 64,000 | AID 626, 2007;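 active = fluorescence rise, raw or as B-score row- and column-corrected plate score, outside the 99.7% band of its plate's samples, either direction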
# PLAP act: PLAP enzyme activators, biochemical, luminescence, HTS; AID 696, 2007; Alkaline phosphatase, placental type (Homo sapiens), P05187; activation fold at 20 µM; hit rate 1.2% among 96,000; purified PLAP enzyme, luminescent substrate read-out; hits give high values; in the data active = activation fold above about 2
# M1 antagonist: antagonists of rat M1 muscarinic receptor; Muscarinic acetylcholine receptor M1 (Rattus norvegicus), P08482; CHO-M1 cells, Fluo-4 calcium, ACh EC80 antagonist mode; hits give low values; B-score at 10 µM; hit rate 3.4% among 64,000; AID 628, 2007;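 active = calcium fluorescence response, raw or row-and-column corrected B-score, differing from the plate sample mean either way at a set confidence level, mostly lower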
# Cav3 T inh: Cav3.2 calcium influx blockers – cell-based, Fluo-4 calcium fluorescence, FDSS, MLSMR library, primary screen | Voltage-dependent T-type calcium channel subunit alpha-1H (Homo sapiens), O95180 | Cav3.2-expressing cells; hits give low values | B-score at 10 µM | hit rate 4% among 100,000;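 active = single-dose well whose peak fluorescence ratio is a statistical outlier from its plate by either plate-standardised score or position-corrected B-score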
# Starred values were filed as active, the others as inactive; / = no result given. Only some compounds are listed: those with a hit (about 7.6% of all), similar ones and a draw of the others.
SMILES,M1 agonist,PLAP act,M1 antagonist,Cav3 T inh
CSCCC(NS(=O)(=O)c1ccc(Cl)cc1)C(=O)OCC(=O)N(C(C)C)C(C)C (centres undefined),/,1.4,/,-3.4*
COc1ccc(C2c3c(ncn(CCN4CCOCC4)c3=N)Oc3ccc4ccccc4c32)cc1 (centres undefined),/,1.6,/,0.54
COc1ccc2[nH]c(=O)c(CN(Cc3ccco3)C(=O)c3ccccc3)cc2c1,0.17,1.1,-0.76,0.22
Cc1csc2nc(CCNS(=O)(=O)c3cccs3)cn12,0.83,2.9*,0.49,0.19
CC(C)N(Cc1ccccc1)S(=O)(=O)N(C)C,0.27,1,-0.00014,0.36
CCOc1c2ccc(C(=O)NCCCCc3ccccc3)cc2nn1CC,/,1.3,/,-0.29
COc1cccc(-c2csc(N3CCN(C(=S)Nc4ccccc4Cl)CC3)n2)c1,/,1,/,-4.1*
Cc1cccc(N2CCN(C(=O)c3ccc4nc(-c5ccco5)c(-c5ccco5)nc4c3)CC2C)c1 (centres undefined),/,1.2,/,-6.5*
COc1ccc2c(c1)[nH]c1c(N3CCN(Cc4ccc5c(c4)OCO5)CC3)ncnc12,2.2,1.9,-1.9,/
N#CCCn1c(Cl)nc2ccccc21,-0.17,0.9,-1.7,0.83
Cc1cc(Cl)c(S(=O)(=O)NC(C(=O)O)C(C)C)cc1OCC(=O)NC1CCCCC1 (centres undefined),/,2*,/,0.65
Cc1ccc(C)c(OCCCC(=O)Nc2nccs2)c1,/,0.9,/,-4.6*
NC(=O)c1ccc(C(F)(F)F)n(Cc2cccc(Cl)c2)c1=O,/,1,/,-2.8
Cn1c(=O)n(Cc2ccc(Cl)cc2)c(=O)c2c1nc1n2CCN1Cc1ccco1,-2.3*,1.1,-1.1,-1.2
CC(C)n1c(NCCc2ccccc2)nc2c1c(=O)n(C)c(=O)n2C,/,/,/,-0.69
O=C(Nc1ccccn1)c1ccc(COc2ccccc2Cl)o1,/,/,/,-1.1
CCOc1ccc2[nH]c(=O)c(CN(Cc3ccc(F)cc3)C(=O)c3ccco3)cc2c1,0.38,1,-1.3,-4.3*
CCCCn1c(NC(=O)c2ccccc2)c(C#N)c2nc3ccccc3nc21,/,1.4,/,/
Cc1ccc(S(=O)(=O)NNC(=O)C(=O)NNc2ccccn2)cc1,/,2.4*,/,-0.0096
Cc1cc(C)cc(NC(=O)c2cccn2-c2ncc(C(F)(F)F)cc2Cl)c1,/,0.9,/,-2.9
O=C(Nc1cccc(F)c1)N(Cc1ccc(Cl)cc1)CC(O)C(F)(F)F (centres undefined),/,0.9,/,-7.2*
COc1ccc(Cl)cc1C(=O)NNC(=S)NC(=O)c1cc(-c2ccccc2)nc2ccccc12,/,1.5,/,/
Cc1cccc(OCc2nnc(SCC(=O)N(C(C)C)C(C)C)n2Cc2ccco2)c1C,0.086,1.6,0.52,-6.6*
O=C(Oc1c(CN2CCOCC2)cc(Cl)c2cccnc12)c1ccc(F)cc1,-0.075,2*,-0.9,-4.1
COc1cccc(C(=O)Nc2nnc(-c3ccc(Cl)cc3)o2)c1,0.63,/,-0.6,-5.4*
SMILES,M1 agonist,PLAP act,M1 antagonist,Cav3 T inh
COC(=O)/C(=C\c1c(OC)cc(OC)cc1OC)C(=O)c1ccc2c(c1)OCO2,/,/,/,0.056
NC(=O)N1CCN(C(=O)c2ccco2)CC1,/,1.3,/,0.21
COc1ccc(NC(=O)CNS(=O)(=O)c2cccs2)c(OC)c1,/,1.4,/,0.64
COc1ccc(NC(=O)c2cnc3ccccn3c2=O)cc1OC,-1.7,/,0.21,/
O=C(CSc1ncn(-c2ccccc2)n1)Nc1ccc(Br)cn1,-0.52,0.8,0.13,-5.4*
COc1cc(NC(=O)CN2CCN(S(=O)(=O)c3ccc(C(C)C)cc3)CC2)cc(OC)c1,2.2,1,0.4,-4.2*
O=C(OCCN(C1=NS(=O)(=O)c2ccccc21)c1ccccc1Cl)c1ccc(Cl)cc1,/,1.1,/,-3.2
O=C(CCc1ccccc1)Nc1cc(Cl)ccc1O,/,1.3,/,-4.3
COc1ccc2cc(CN(CC3CCCO3)S(=O)(=O)c3ccccc3Cl)c(=O)[nH]c2c1 (centres undefined),/,2*,/,/
COc1ccc(Cl)cc1C(=O)NC(=S)Nc1cc(-c2nc3ccccc3[nH]2)ccc1C,/,/,/,-4.8*
Cc1cc(C)cc(OCC(=O)NNC(=O)c2cc(C)[nH]n2)c1,/,2.7*,/,0.72
CCOC(=O)c1c(N)sc(C(O)(C(F)(F)F)C(F)(F)F)c1-c1ccc(F)cc1,/,1.3,/,-4.9*
O=C(CCn1ccc2ccccc21)Nc1ccc(N2CCOCC2)cc1,0.11,1.2,0.18,0.4
Cc1ccc(Cn2nnc3c(=O)n(CC(=O)OCc4ccccc4)cnc32)cc1,0.38,/,0.58,-1.7
Cc1cc(=S)n(-c2ccccc2)n1C,-0.2,0.7,1.4,0.24
Cc1ccc(C(=O)Nc2ncnc3sc4c(c23)CCCCC4)cc1,/,1.2,/,-3
Cc1ccc(CNC(=O)c2ccc(Cn3nc(C)c(Cl)c3C)o2)cc1,-0.5,1.4,0.76,-4.7*
O=C(CN1CCCCC1)Nc1nnc(-c2ccc([N+](=O)[O-])cc2)s1,/,1.2,/,/
O=C(CSc1ncn[nH]1)c1ccccc1,-0.65,2.2*,-0.13,-0.15
C1CNCCNCCCNCCNC1,-0.087,/,0.043,/
CCn1c(CSCc2ccc(C)cc2)nnc1SCC(=O)N1CCN(c2ccccc2)CC1,/,1.7,/,-5.6*
Nc1nc(SCC(=O)Nc2ccccc2Sc2ccc(Cl)cc2)n[nH]1,/,1.6,/,-5.9*
CCCCn1c(N)c(N(CCOC)C(=O)CSc2nc3ccc(C)cc3[nH]2)c(=O)[nH]c1=O,-0.12,1.1,-0.28,0.034
CCCCSc1nnc([C@@H](NC(=O)OC(C)(C)C)C(C)C)o1,-1.2,1.6,-0.22,-1.4
O=[N+]([O-])c1ccc2nc(-c3ccccc3)n(OCc3ccc(Cl)cc3)c2c1,/,1.1,/,-4.5*
SMILES,M1 agonist,PLAP act,M1 antagonist,Cav3 T inh
CCCOc1ccc(C(=O)NNC(=S)NC(=O)c2cc(-c3ccc(Cl)cc3)nc3ccccc23)cc1,/,1.1,/,-6.7*
Cc1ccc(N2CCN(/N=C/c3sccc3C)CC2)cc1,/,0.8,/,-0.22
Cc1cc(C)n2nc(/C(C#N)=C/c3ccccc3)c(C#N)c2n1,/,1,/,/
C/C(Sc1nnc(Cc2ccccc2)o1)=C(/O)c1ccccc1,-1.4,0.9,0.37,-0.26
CC(C)N(Cc1nc(-c2ccccc2)no1)C(=O)CCCN1C(=O)c2ccccc2C1=O,-0.11,1.5,0.33,-1.8
COc1cc(C(=O)Oc2c(CN3CCOCC3)cc(Cl)c3cccnc23)cc(OC)c1OC,0.057,2*,0.61,/
Cc1oc2c(CN3CCCC3)c(O)ccc2c(=O)c1-c1ccccc1,3.2*,1,-0.0037,0.38
CC1(C)Cc2ccccc2C2CC(O)C(=O)N21 (centres undefined),-1.1,1,-0.23,0.69
CC1(C)N=C(SCC(=O)Nc2ccccc2)C(c2ccc(Cl)cc2)=N1,/,1,/,-6.7*
O=C(Nc1ccc2[nH]c3c(c2c1)CCCC3)c1ccco1,3*,1.3,-0.16,-1.1
CCN(CC)c1ccc(NC(=O)OC)cc1,/,0.9,/,0.11
CC(=O)Nc1ccc(S(=O)(=O)NNC(=O)COc2ccc(C(C)(C)C)cc2)cc1,/,0.9,/,-2.5
CC(C)(O)[C@@H]1[C@@H]2C[C@@]3(CC[C@]4(C)C(CCC5[C@@]6(C)CC[C@H](O)C(C)(C)C6CC[C@]54C)[C@@H]13)C(=O)O2 (some centres undefined),/,/,/,0.14
Cc1ccc(NC(=S)NNC(=O)C2CC2c2ccc(C)cc2)cc1 (centres undefined),/,/,/,-6.7*
